Data taken from PubChem BioAssay AID1220 (Sanford-Burnham Center for Chemical Genomics, 2008).
Out of some 190,000 compounds screened, about 1,300 (0.68%) were called active. For the sample, actives were picked, then their nearest neighbours and some compounds at random. Unmarked numbers belong to inactive results. Cut-off read from the data, not from the text of the source: active = inhibition above about 50%; inactive = the rest.

Target: Mannose-6-phosphate isomerase (Homo sapiens) (UniProt P34949)
Sequence (P34949 whole entry, looked up): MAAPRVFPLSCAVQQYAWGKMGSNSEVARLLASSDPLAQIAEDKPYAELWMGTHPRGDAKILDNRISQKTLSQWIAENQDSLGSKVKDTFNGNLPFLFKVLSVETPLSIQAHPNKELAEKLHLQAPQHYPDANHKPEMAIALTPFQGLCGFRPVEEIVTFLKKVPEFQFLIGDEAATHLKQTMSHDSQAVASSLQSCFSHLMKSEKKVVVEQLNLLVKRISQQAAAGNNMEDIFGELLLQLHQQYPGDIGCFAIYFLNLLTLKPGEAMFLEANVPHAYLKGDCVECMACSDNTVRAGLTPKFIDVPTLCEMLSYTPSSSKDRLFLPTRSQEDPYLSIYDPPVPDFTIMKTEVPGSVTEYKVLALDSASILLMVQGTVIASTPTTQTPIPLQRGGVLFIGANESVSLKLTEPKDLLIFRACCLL
Assay: MPI inhibition at elevated mannose 6-phosphate – biochemical, fluorescence intensity, high mannose 6-phosphate, primary screen (AID 1220)
Conditions: recombinant PMI enzyme, coupled fluorescence intensity; at 20 µM; stronger effect = higher value

Compared with O=C(c1ccc(Cl)cc1Cl)N1CCC(c2nc3c(nnn3Cc3ccco3)c(=O)[nH]2)CC1, O=C1N/C(=C/c2ccc(N3CCOCC3)o2)C(=O)N1c1cccc(Cl)c1 is higher in inhibition: 14.6% for the first, 15.3% for the second.

Compared with CN(C)CCCN(C(=O)COc1ccccc1)c1nc2c(F)cccc2s1, CN(C)CCCN(C(=O)CCc1ccccc1)c1nc2c(F)cccc2s1 is higher in inhibition: -2.9% for the first, 4% for the second.

Compared with COc1ccc(C)cc1NC(=O)CN(C)S(=O)(=O)c1cccs1, COC(=O)c1cccc(NC(=O)c2cccs2)c1C is higher in inhibition: 1.9% for the first, 10.7% for the second.

Going from Cc1ccc(SCCC(=O)NCCSCc2ccccc2C)cc1 to CSc1ccc(C#N)cc1NC(=O)c1ccccc1C, the inhibition falls from 8.3% to -2.5%.

Compared with CCOc1ccc(C(=O)CCNC(Cc2cnc[nH]2)C(=O)O)cc1 (stereo not drawn), CCOc1ccc(NC(=O)c2ccc(-n3cccn3)nc2)cc1 is lower in inhibition: 3.4% for the first, 2.9% for the second.

Going from O=C1S/C(=C/c2ccc(N3CCOCC3)o2)C(=O)N1Cc1c(F)cccc1Cl to O=C1S/C(=C/c2ccc(N3CCOCC3)o2)C(=O)N1Cc1ccc(F)cc1, the inhibition rises from 5.6% to 45.3%.

Going from O=C1N/C(=C/c2ccc(N3CCOCC3)o2)C(=O)N1c1ccccc1 to Oc1ccc2ccccc2c1C=Nc1ccc(N2CCOCC2)cc1, the inhibition rises from 9% to 29%.

First: CC(C)OC(=O)CN1C(=O)S/C(=C/c2ccc(N3CCCCC3)o2)C1=O
Second: COC(=O)CN1C(=O)S/C(=C/c2ccc(N3CCCCC3)o2)C1=O
The inhibition of the first is lower: 25% for the first, 46% for the second.

Compared with CCCN1C(=O)S/C(=C\c2ccc(N3CCOCC3)cc2C)C1=O, CCOC(=O)CN1C(=O)S/C(=C/c2ccc(N3CCCCC3)o2)C1=O is higher in inhibition: 9.4% for the first, 24.1% for the second.

Compared with COc1ccc(C2C(C(=O)c3ccc(C)o3)=C(O)C(=O)N2c2cc(C)on2)cc1OC (stereo not drawn), COc1ccc(CNn2c(-c3cccs3)nc3ccccc3c2=O)cc1OC is higher in inhibition: -22.3% for the first, 8% for the second.

Going from O=C(CSc1ncccn1)Nn1cnnc1 to COc1ccccc1OCC(=O)Nc1ccccn1, the inhibition rises from -0.7% to 1.4%.

Going from COc1ccc(NC(=O)Nc2cc(NC(=O)Nc3ccc(OC)cc3)c(C)nc2C)cc1 to COc1ccc(NC(=O)c2ccc(-n3cccn3)nc2)cc1, the inhibition rises from -8.6% to 0.8%.

Compared with CC(=O)N1c2ccccc2NC2=C(C(=O)CCC2)C1c1cccnc1 (stereo not drawn), CCOc1ccc(S(=O)(=O)N2CCN(c3ccccc3F)CC2)c2cccnc12 is higher in inhibition: 6.7% for the first, 27% for the second.

Going from Clc1cccc(OCCn2cncn2)c1Cl to O=C(OCc1c(F)cccc1Cl)c1cnccn1, the inhibition rises from -4.8% to 11.3%.

Going from O=C(CCCC(=O)N1CCc2ccccc21)N1CCc2ccccc21 to OCc1nc2ccccc2n1CCCOc1ccccc1, the inhibition rises from -6.6% to -6.4%.

First: COc1cc(OC)cc(C(=O)NNC(=S)NCc2ccco2)c1
Second: N#C/C(=C\c1cn(CCOc2ccccc2)c2ccccc12)C(=O)NCc1ccco1
The inhibition of the first is lower: -10.1% for the first, -1.2% for the second.

Compared with COc1ccc(-n2c(CSc3nc(C)cc(C)n3)nnc2SCC(=O)Nc2nccs2)cc1, Cn1c(CSc2nc3ccccc3s2)nnc1SCC(=O)NCCCN1CCOCC1 is lower in inhibition: 1.3% for the first, -11.8% for the second.

First: CS(=O)(=O)c1ccccc1-c1nc(-c2cccc(Cl)c2)no1
Second: Oc1oc(-c2cccc3ccccc23)nc1/C=N/c1nccs1
The inhibition of the first is higher: 9.9% for the first, 9.5% for the second.

Compared with CSc1nc2sc3c(c2c(=O)n1C1CCCCC1)CCN(C)C3, CCSc1nc2sc3c(c2c(=O)n1C1CCCCC1)CCN(C)C3 is lower in inhibition: 10.7% for the first, -33.5% for the second.

Compared with CCOc1ccc(CNC(=O)CCc2cn(Cc3ccccc3)c3ccccc23)cc1, Cc1c(Cc2ccccc2)sc(/N=C/c2c(O)ccc3ccccc23)c1C(N)=O is higher in inhibition: 0.6% for the first, 29.8% for the second.

Going from C=CCn1c(O)c(CN2CCN(Cc3ccccc3)CC2)c(C)c(C#N)c1=O to C=CCn1c(C)cc(C)c(C#N)c1=O, the inhibition falls from 15.6% to -6.4%.

First: C=CCn1c(O)c(C(CC)=NCCN2CCOCC2)c(=O)[nH]c1=O
Second: Cc1oc(C(C)(C)C)c(CN2CCOCC2)c1C(=O)O
The inhibition of the first is lower: -15.4% for the first, -2.9% for the second.

First: O=C(NCCC1=CCCCC1)C(=O)NCC(c1ccco1)N1CCN(c2ccc(F)cc2)CC1 (stereo not drawn)
Second: CC(=O)c1cc2c(cc1NC(=O)CN1CCN(c3ccc(F)cc3)CC1)OCO2
The inhibition of the first is lower: 2.7% for the first, 5.5% for the second.

Going from COc1cc(NC(=S)NCCC(c2ccccc2)c2ccccc2)c(OC)cc1Cl to CCOC(=O)C1=C(c2ccccc2)NC(SCC(=O)Nc2cccc(C)c2)=C(C#N)C1c1ccco1 (stereo not drawn), the inhibition falls from 17.2% to 15.6%.

First: Cc1nnc(Sc2nc3c(c(=O)n(C)c(=O)n3C)n2Cc2ccc(Cl)cc2)s1
Second: Cc1cc(C)n(/N=C\c2c(O)ccc3ccccc23)c(=O)c1C(N)=O
The inhibition of the first is lower: 7.9% for the first, 22.5% for the second.

Compared with COCc1c(C#N)c(NCCc2ccc(F)cc2)nc(C)c1[N+](=O)[O-], Cc1sc(/N=C/c2c(O)ccc3ccccc23)c(C#N)c1C is lower in inhibition: 9.3% for the first, -3.6% for the second.

Compared with CCCC(=O)c1ccc(N2CCN(C(=O)c3ccc(Br)cc3)CC2)c(F)c1, CCC(=O)c1ccc(N2CCN(C(=O)c3ccc(Br)cc3)CC2)c(F)c1 is higher in inhibition: -2.3% for the first, 9.1% for the second.

First: O=C(NCCCCCCNC(=O)C1CCCC1)C1CCCC1
Second: CC(C)C(c1nnnn1C1CCCCC1)N1CCCc2ccccc21 (stereo not drawn)
The inhibition of the first is lower: -0.9% for the first, 8.3% for the second.

Compared with O=C(COc1ccc2ccccc2c1)Nc1ccc2c3c(cccc13)CC2, COc1ccc(N=Cc2oc3ccc4ccccc4c3c2O)cc1 is higher in inhibition: -1.8% for the first, 13.8% for the second.

First: O=C(NCc1ccccc1)NC(O)C(Cl)(Cl)Cl (stereo not drawn)
Second: O=C(Cn1ccccc1=O)c1ccc(Cl)cc1
The inhibition of the first is higher: 0.1% for the first, -5.5% for the second.

Compared with O/C(=C\c1ccc2ccccc2n1)c1ccc(O)cc1O, COc1ccc2nc(N=Nc3c(O)ccc4ccccc34)sc2c1 is higher in inhibition: -10.3% for the first, 24.5% for the second.

Going from CCOc1ccc(N=C2Sc3nc4ccc(C)cc4cc3CN2CCOC)cc1 to COc1ccc(N=Cc2c(O)[nH]c3ccccc23)cc1, the inhibition falls from 9.3% to 1.9%.

Compared with Nc1cc(Cl)nc(N/N=C/c2c(O)ccc3ccccc23)n1, Oc1ccc2ccccc2c1/C=N/c1nc2c(s1)CCCC2 is higher in inhibition: 13.3% for the first, 46.1% for the second.

Compared with COc1cccc(C=Nc2ccc(C)c(F)c2)c1O, Cc1oc(/N=C/c2cccc3ccccc23)c(C#N)c1C is higher in inhibition: 15.7% for the first, 20.1% for the second.

First: Cc1cc(N=Cc2cc(Br)ccc2O)no1
Second: Cc1cc(N=Cc2cc(Cl)ccc2O)no1
The inhibition of the first is lower: -9.4% for the first, 14.2% for the second.

Going from Cc1oc(/N=C/c2ccccc2O)c(C#N)c1C to Cc1cc(O)c(C=Nc2ccc(Cl)cn2)c(=O)o1, the inhibition falls from -16.8% to -60.9%.

Compared with COc1ccccc1Nc1ccc(N)cc1, COc1ccc2nc(N)sc2c1 is lower in inhibition: 23.2% for the first, -1.6% for the second.

Going from CCN(C(=O)CSc1nnc(-c2ccncc2)n1-c1ccccc1)C1CCS(=O)(=O)C1 (stereo not drawn) to Cc1ccc(N2CCN(C(=O)c3cc(C(=O)c4ccccc4C)c[nH]3)CC2)c(C)c1, the inhibition rises from -2.5% to 16.7%.

First: CCc1ccc(C(=O)NN(C(=O)c2ccc(CC)cc2)C(C)(C)C)cc1
Second: CCOC(=O)c1cc(CC)sc1/N=C/C1=C(O)CC(C)(C)CC1=O
The inhibition of the first is higher: 14.2% for the first, 7.3% for the second.

First: Oc1ccc2ccccc2c1C=Nc1ccccc1-c1nc2ccccc2[nH]1
Second: Oc1[nH]c2ccccc2c1/C=N/c1nccs1
The inhibition of the first is higher: 22.9% for the first, -1% for the second.

First: Cc1ccsc1C(=O)NNC(=O)C1CC=CCC1C(=O)O (stereo not drawn)
Second: COc1ccc2c(c1)-c1nc(NC(=O)c3cccs3)sc1CC2
The inhibition of the first is higher: -4.3% for the first, -22.3% for the second.

Compared with Cc1noc(C)c1Cn1nc(C(=O)O)c2ccccc2c1=O, CCOC(=O)c1cc(CC)sc1/N=C/C1=C(O)CCCC1=O is higher in inhibition: 1.4% for the first, 14.3% for the second.

With CN(C)CCCN(C(=O)CCOc1ccccc1)c1nc2c(F)cccc2s1 the inhibition was 54.4% (active).
With O=C1S/C(=C\c2ccc(N3CCOCC3)o2)C(=O)N1Cc1ccc(F)cc1 the inhibition was 57.3% (active).
O=C1S/C(=C\c2ccc(N3CCOCC3)o2)C(=O)N1Cc1c(F)cccc1Cl was tested, and the inhibition was 56.3% (active).
For CCCN1C(=O)S/C(=C\c2ccc(N3CCOCC3)o2)C1=O, the inhibition was 52.4% (active).
In the case of O=C1S/C(=C\c2ccc(N3CCOCC3)o2)C(=O)N1c1ccccc1, the inhibition is reported as 53.8% (active).
With N#CCSc1nc2sc3c(c2c(=O)n1C1CCCCC1)CCCC3 the inhibition was 52.4% (active).
With C=CCn1c(O)c(CN2CCCCC2)c(C)c(C#N)c1=O the inhibition was 70.2% (active).
C=CCn1c(O)c(CN2CCOCC2)c(C)c(C#N)c1=O was tested, and the inhibition was 56.6% (active).
In the case of CC(=O)c1ccc(N2CCN(C(=O)c3ccc(Br)cc3)CC2)c(F)c1, the inhibition is reported as 55.1% (active).
Cc1ccc(NC(=O)c2ccc(-n3cccn3)nc2)cc1 was tested, and the inhibition was 51.4% (active).
Cc1cc(N=Cc2c(O)ccc3ccccc23)no1 was tested, and the inhibition was 66.9% (active).
With Cc1ccc(N=Cc2c(O)ccc3ccccc23)cc1F the inhibition was 51.7% (active).
Cc1oc(/N=C/c2c(O)ccc3ccccc23)c(C#N)c1C was tested, and the inhibition was 53.7% (active).
With Oc1ccc2ccccc2c1C=Nc1ccc(Cl)cn1 the inhibition was 75.2% (active).
For N#Cc1cccc(N=Cc2c(O)ccc3ccccc23)c1, the inhibition was 64.6% (active).
With O=C(O)Cc1ccc(N=Cc2c(O)ccc3ccccc23)cc1 the inhibition was 58.7% (active).
In the case of Oc1ccc2ccccc2c1/C=N/c1nccs1, the inhibition is reported as 62% (active).
In the case of CCOC(=O)c1cc(CC)sc1/N=C/c1c(O)ccc2ccccc12, the inhibition is reported as 60.7% (active).
For COc1ccc(N=Cc2c(O)ccc3ccccc23)cc1, the inhibition was 68.5% (active).
